This passage reports Potency, outcome and activity change, negative = inhibition results from PubChem BioAssay (NCATS).

Experiment [1] concerns Zika virus NS2B-NS3 protease (unlinked complex). As to the kind of experiment: Primary screen GU Rhodamine qHTS for Zika virus inhibitors: Unlinked NS2B-NS3 protease assay (AID 1347159). For activity change, negative = inhibition: % is set by controls: 0 for no effect and ±100 for the full control effect. Note: nearly all actives have a fitted effect of over 60% in size. Note: potency is the fitted concentration of half-maximal effect. Summed up:
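Enzyme 25 nM in Tris-HCl pH 8.0 + 0.01% Tween 20; compounds up to 114 microM, 15 min RT dark; + Rhod110 substrate 1.5 microM; read t0 and 15 min; delta fluorescence → % inhibition → 4-parameter Hill fit.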

Experiment [2] has as its system Zika virus NS2B-NS3 protease (linked construct). As to the kind of experiment: Primary screen NINDS Rhodamine qHTS for Zika virus inhibitors (AID 1347160). Note: nearly all actives have a fitted effect of over 55% in size. Note: potency is the fitted concentration of half-maximal effect. In outline:
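Enzyme (25 nM, linked NS2B-NS3) was preincubated 15 min with compound in 10 mM Tris-HCl pH 8.0, 0.01% Tween 20. Rhodamine110 substrate (1.5 microM) was then added and fluorescence read at start and after 15 min.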
(qHTS replaces the single test concentration by a dilution series.)

Experiment [3] is described as follows: Confirmatory screen NINDS Rhodamine qHTS for Zika virus inhibitors (AID 1347161).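 For activity change, negative = inhibition: purified Zika NS2B-NS3 protease with linked NS2B cofactor domain and Rhodamine110 peptide substrate; series mostly up to about 110 µM; plate controls were no-inhibitor control for no effect and no-enzyme control for full effect.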 Note: nearly all actives have a fitted effect of over 60% in size. Note: potency is the fitted concentration of half-maximal effect. Summed up:
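In 10 mM Tris-HCl pH 8.0 containing 0.01% Tween 20, linked NS2B-NS3 protease (25 nM final) is exposed to test compounds for 15 min. Cleavage of 1.5 microM Rhodamine110 substrate is tracked by fluorescence over 15 min.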

Experiment [4] is described as follows: Tertiary RLuc qRT-PCR qHTS assay for Zika virus inhibitors (AID 1347169). For activity change, negative = inhibition: top concentration of the series differs between compounds; % is set by controls: 0 for no effect and ±100 for the full control effect. Note: nearly all actives have a fitted effect of over 55% in size. Note: potency is the fitted concentration of half-maximal effect. Summed up:
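Vero cells (1,000/well) infected with recombinant ZIKV-RLuc (Cambodian) at MOI 1-2 after compound addition, 48-72 hrs at 37 degrees C. Live-cell Renilla luciferase substrate added; luminescence read after 1-1.5 hrs.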
(Real-time PCR tracks product formation cycle by cycle.)

Experiment [5] concerns Zika virus NS2B-NS3 protease (linked). As to the kind of experiment: 384 well plate NINDS AMC confirmatory qHTS for Zika virus inhibitors (AID 1347163). Note: potency is the fitted concentration of half-maximal effect; nearly all actives have a fitted effect of over 50% in size. In outline: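 Enzyme (5, 30 or 60 nM final) first met test compounds for ~15 min. The AMC-tagged peptide Ac-VKTGKR-AMC followed at 30 microM. Fluorescence was then recorded at 25 min and scaled against no-enzyme and no-inhibitor wells.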

The test system of experiment [6] is Zika virus NS2B-NS3 protease (linked construct). As to the kind of experiment: 384 well plate NINDS Rhodamine confirmatory qHTS for Zika virus inhibitors (AID 1347164).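 For activity change, negative = inhibition: top concentration of the series differs between compounds; plate controls were no-inhibitor control for no effect and no-enzyme control for full effect.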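 Note: fluorescence from protease cleavage of Ac-LKRR-rhodamine 110 substrate; nearly all actives have a fitted effect of over 65% in size.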 Note: potency is the fitted concentration of half-maximal effect. Summed up:
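Linked NS2B-NS3 protease (final 5, 30 or 60 nM) preincubated ~15 minutes with compounds, then 10 microM Ac-LKRR-Rhodamine 110 added. Fluorescence (485/538 nm) read after 25 minutes at room temperature, normalized to no-enzyme and no-inhibitor controls.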

Experiment [7] can be described thus: Vero cells viability qHTS for Zika virus inhibitors (AID 1347167). Note: % is set by controls: 0 for no effect and ±100 for the full control effect. In outline: (§1)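 Luminescent ATP readout (CellTiter Glo) after 30 min at 37 degrees C gives viability; cells in DMEM + 4% FBS were treated 24 to 48 hours with compound, following overnight attachment.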
Experiment [8] can be described thus: HepG2 cells viability qHTS for Zika virus inhibitors (AID 1347168). Note: % is set by controls: 0 for no effect and ±100 for the full control effect. In outline: as §1

Inconclusive results are not listed. Values without a mark were called inactive. Active and inactive are the calls of the source. Calls come from the whole dose curve; as a rule, active = well fitted curve in the direction sought with a large enough effect; inconclusive = small, poorly fitted or top-dose-only effect, or another doubt; inactive = no such curve, though single readings can be large; an effect the other way counts as inactive or inconclusive.

As to `COc1ccc2nccc(C(=O)CC[C@@H]3CCN(CC#Cc4cc(F)cc(F)c4F)C[C@@H]3C(=O)O)c2c1`, the Potency in experiment [1] was 25.1 µM (active); in experiment [3], 44.1 µM (active). The Potency result in experiment [2] and in experiment [4] was “inactive” each time.

In the case of `CCOc1nc(NC(=O)Cc2cc(OC)ccc2OC)cc(N)c1C#N`, the Potency entry in experiment [1] and in experiment [2] was “inactive” in each case.

As for `CC1CC(=O)C2=C(C1)C1OC1C1(O)C2C(=O)c2cccc(O)c2C1O` (stereo not drawn), the Potency result in experiment [2] is “inactive”.

In the case of `CC1=C(c2ccc(NC(=O)c3c(F)cccc3F)cc2)CN(c2nccs2)CC1`, the Potency result in experiment [2] was “inactive”.

Take `CC1=C(C(=O)OC2CCCCC2)C(c2ccc([N+](=O)[O-])cc2)C2=C(CC(C)(C)CC2=O)N1` (stereo not drawn): the Potency result in experiment [1], in experiment [3] and in experiment [4] was “inactive” in each case. In addition, the Potency in experiment [2] was 31.6 µM (active).

For the compound `CC(C)(C)Sc1c(CC(C)(C)C(=O)O)n(Cc2ccc(Cl)cc2)c2ccc(OCc3ccc4ccccc4n3)cc12`, the Potency in experiment [1] was 2.82 µM (active); in experiment [2] it was 4.47 µM (active); in experiment [3], 3.93 µM (active); in experiment [5] it was 14.1 µM (active); in experiment [4], 11.7 µM (active). For the same compound, in experiment [6], the Potency result is “inactive”. Further, the compound was called inactive in experiment [7] and in experiment [8].

On to `O=C1c2ccc(Nc3ccc(F)cc3F)cc2CCc2ccc(OCC(O)CO)cc21` (stereo not drawn), for which the Potency entry in experiment [2] was “inactive”.

In the case of `C=C(COC(=O)C(O)C(O)CN)C12OC1C1(C)C(=CC2=O)C(O)C(O)CC1C` (stereo not drawn), the Potency entry in experiment [1] and in experiment [2] was “inactive” each time.

For `C[C@H]1CC[C@@]2(OC1)O[C@H]1CC3C4CC[C@H]5C[C@@H](O)CC[C@]5(C)C4=CC(=O)[C@]3(C)[C@H]1[C@@H]2C` (stereo partly drawn), the Potency entry in experiment [2] is “inactive”.

With `CC#CCn1c(N2CCCC(N)C2)nc2c1c(=O)n(Cc1nc(C)c3ccccc3n1)c(=O)n2C` (stereo not drawn), the Potency result in experiment [1] and in experiment [2] was “inactive” throughout.

With `COc1cccc(NCCC2(c3ccccc3)CC(C)(C)OC(C)(C)C2)c1`, the Potency result in experiment [2] was “inactive”.

On to `C/C=C(/C)C(=O)O[C@@H]1C[C@@H](OC(=O)CC(C)C)C2(C)C3C(=O)C=C(C)C2C3C1(C)C` (stereo partly drawn), for which the Potency result in experiment [2] is “inactive”.

As for `CC(=O)O[C@@H]1C[C@]2(C)[C@@]3(CCC4[C@@]5(C)CC[C@H](O[C@@H]6O[C@H](C(=O)O)[C@@H](O)[C@H](OC7OC(CO)C(O)C(O)[C@H]7O[C@@H]7O[C@@H](C)[C@H](O)[C@@H](O)[C@H]7O[C@@H]7OC[C@](O)(CO)[C@H]7O)[C@H]6OC6OC(CO)C(O)C(O)C6O)C(C)(C)C5CC[C@]42C)OC[C@@]12CCC(C)(C)CC23` (stereo partly drawn), the activity change, negative = inhibition in experiment [2] is -13.3% [at 10.7 µM].

Turning to `O=S(=O)(Nc1cc(Cl)c(Oc2cnc3ccccc3c2)c(Cl)c1)c1ccc(Cl)cc1Cl`, the Potency in experiment [1] was 1.78 µM (active); in experiment [2], 3.98 µM (active); in experiment [3], 2.21 µM (active); in experiment [6], 2.51 µM (active); in experiment [4], 9.3 µM (active). Also, in experiment [8], the result was inactive.

On to `COc1cc(C(=O)O)ccc1NC(=O)C1NC(CC(C)(C)C)C(C#N)(c2ccc(Cl)cc2F)C1c1cccc(Cl)c1F` (stereo not drawn), for which the results for the Potency in experiment [1], in experiment [3] and in experiment [4] were 2.51 µM (active), 4.94 µM (active) and 9.3 µM (active), respectively. The Potency entry in experiment [2] is “inactive”.

Take `C=C1C(=O)OC2C1CCC1(C)C(O)CCC(=C)C21` (stereo not drawn): the Potency result in experiment [2] is “inactive”.

Regarding `C[C@H]1CO[C@@H]2Cn3cc(C(=O)NCc4ccc(F)cc4F)c(=O)c(O)c3C(=O)N12`, the Potency in experiment [1] was 35.5 µM (active). Also, the Potency result in experiment [2], in experiment [3] and in experiment [4] was “inactive” each time.

In the case of `CC(=O)OC1CC(C)C2(CCC3(CC(=O)OC3O)O2)C2(C)CCCC(C)(C)C12` (stereo not drawn), the Potency result in experiment [2] was “inactive”.

Take `O=C(Nc1cc(C(F)(F)F)cc(C(F)(F)F)c1)c1cnc(Cl)nc1C(F)(F)F`: the Potency in experiment [1] is 15.8 µM (active); in experiment [3] it was 44.1 µM (active). For the same compound, in experiment [2], the Potency entry is “inactive”.

Take `C=CC(=O)N1CCCC(n2nc(-c3ccc(Oc4ccccc4)cc3)c3c(N)ncnc32)C1` (stereo not drawn): the Potency entry in experiment [1] and in experiment [2] was “inactive” throughout.

In the case of `COc1cc(F)c(C(C)C)cc1-c1ccc(C(F)(F)F)cc1CN1C(=O)OC(c2cc(C(F)(F)F)cc(C(F)(F)F)c2)C1C` (stereo not drawn), in experiment [2], the Potency result was “inactive”.

For `COc1ccc2cc(-c3cc(-c4cc(Cl)cc(Cl)c4)nn3C(C)c3ccc(C(=O)NCCC(=O)O)cc3)ccc2c1` (stereo not drawn), the Potency in experiment [1] was 2.24 µM (active); in experiment [3], 4.94 µM (active). Besides, the Potency entry in experiment [2] and in experiment [4] was “inactive” throughout.

With `COc1ccc(-c2ccccc2)cc1NS(=O)(=O)c1cc(Cl)cc(Cl)c1O`, the Potency in experiment [1] was 1.41 µM (active); in experiment [2], 1.58 µM (active); in experiment [3] it was 1.71 µM (active); in experiment [5] it was 4.47 µM (active); in experiment [6] it was 4.47 µM (active). Further, the call in experiment [7] and in experiment [8] was inactive.

As for `C=C1C(=O)O[C@H]2CC(=C)[C@H]3CC[C@@](C)(O)[C@@H]3CC12` (stereo partly drawn), the Potency in experiment [1] is 11.2 µM (active). The Potency result in experiment [2] and in experiment [4] was “inactive” each time.

In the case of `Cc1noc(-c2ccc(-c3ccc(CC(=O)O)cc3)cc2)c1NC(=O)O[C@H](C)c1ccccc1Cl`, the Potency in experiment [1] was 3.16 µM (active); in experiment [2], 4.47 µM (active); in experiment [3], 4.94 µM (active); in experiment [5], 20 µM (active); in experiment [6], 7.94 µM (active); in experiment [4] it was 14.7 µM (active). In experiment [8], the call was inactive.

As to `CN(C)CC1CCn2c(c(C3=C(c4cn(C)c5ccccc45)C(=O)NC3=O)c3ccccc32)C1` (stereo not drawn), the Potency result in experiment [2] is “inactive”.

For `O=C(NCCCc1ccccc1)c1cccc(-c2cc(O)c3ncccc3c2)c1`, the Potency in experiment [1] is 89.1 µM (active). In addition, the Potency entry in experiment [2] and in experiment [3] was “inactive” throughout.

With `COc1cc(/C=C2\CC[C@H]3COC[C@@H](c4cc(F)c(F)c(F)c4)N3C2=O)ccc1-n1cnc(C)c1`, the Potency result in experiment [2] was “inactive”.

As for `CCc1ccccc1OC[C@@H](O)CN[C@H]1CCCc2ccccc21`, the Potency result in experiment [2] is “inactive”.
